Laboratory results from PubChem BioAssay (Tox21).
Records with an inconclusive call do not appear. Activity calls are given as the source filed them. Unless noted, the call rests on the fitted dose curve.

Assays:
[1] = Nuclear factor erythroid 2-related factor 2/antioxidant responsive element (Nrf2/ARE) small molecule agonists: qHTS cell viability counter screen in human keratinocytes (AID 1919968; active means well fitted curve in the direction sought with a large enough effect in the repeat runs; an effect the other way counts as inactive or inconclusive; further: nearly all actives have a fitted effect of over 55% in size)
Method in brief: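 Seed 1,500 KeratinoSens cells per well, then incubate 5 h at 37 C/5% CO2. Add compounds in DMSO and incubate 23 h. Add CellTiter-Fluor, wait 1 h and read fluorescence.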

[2] = Nuclear factor erythroid 2-related factor 2/antioxidant responsive element (Nrf2/ARE) small molecule agonists: luciferase reporter gene qHTS assay in human keratinocytes (AID 1919969); further: nearly all actives have a fitted effect of over 35% in size
[3] = biological target: Gonadotropin-releasing hormone receptor (Homo sapiens) (UniProt P30968); experiment: Human gonadotropin-releasing hormone receptor (GnRHR) small molecule agonists, calcium flux assay in GnRHR-HEK293 cells (AID 1920063); further: nearly all actives have a fitted effect of over 35% in size
Method in brief: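 Cells: HEK293 stably expressing human GnRHR. Steps: overnight (18 h) culture, 1 h calcium dye loading at 37 C, compound addition, kinetic fluorescence read at 480/540 nm. Each compound tested at 15 concentrations in triplicate.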

[4] = biological target: KiSS-1 receptor (Homo sapiens) (UniProt Q969F8); experiment: Human kisspeptin (KISS1R) small molecule agonists, calcium flux assay in KISS1R-HEK293 cells (AID 1920064; active means well fitted curve in the direction sought with a large enough effect in the repeat runs; an effect the other way counts as inactive or inconclusive)
Method in brief: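 Cells plated and incubated 18 h; dye added, 1 h at 37 C; compounds in DMSO pinned in; signal read at 480/540 nm every second for 3 min. Each compound tested at 15 concentrations in triplicate.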

[5] = G protein-coupled receptor (GPCR) small molecule agonists, calcium flux assay: HEK293 wild type cell line counter screen (AID 1920065)
Method in brief: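 Counter-screen of the Tox21 10K library for non-specific calcium release: dye-loaded cells received compounds in DMSO and were monitored by kinetic fluorescence (480/540 nm, 3 min). Fifteen concentrations, run in triplicate.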

[6] = p53 small molecule agonists, cell-based qHTS assay with human liver microsomes: qHTS cell viability counter screen (AID 1963579); further: nearly all actives have a fitted effect of over 45% in size
Method in brief: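 p53RE-bla cells, 4,000/well, dosed 5 hours after plating, with human liver microsomes (0.5 mg/mL final) plus NADPH (0.5 mg/mL final), 16 hours at 37 C. Viability read as CellTiter-Glo luminescence after 30 min at room temperature.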

[7] = biological target: 5-hydroxytryptamine receptor 2A (Homo sapiens) (UniProt P28223); experiment: 5-hydroxytryptamine receptor 2A (HTR2A) small molecule agonists, cell-based qHTS assay (AID 1963587); further: nearly all actives have a fitted effect of over 30% in size
Method in brief: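 Kinetic calcium-flux fluorescence (2 min, 1 sec intervals) after compound addition in agonist mode. HTR2A-CHO cells were cultured 18 h, then dye-loaded 1 h at 37 C.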

[8] = biological target: Muscarinic acetylcholine receptor M1 (Homo sapiens) (UniProt P11229); experiment: Cholinergic receptor muscarinic 1 (CHRM1) small molecule antagonists, cell-based qHTS assay (AID 1963588); further: nearly all actives have a fitted effect of over 40% in size
Method in brief: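 CHRM1-CHO calcium-flux assay, antagonist mode. Cells were seeded 18 h, dye-loaded 1 h at 37 C and given compound for 5 min at RT, then acetylcholine was added at 50nM. FDSS fluorescence was read 3 min; 15 concentrations, three runs.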

[9] = biological target: Muscarinic acetylcholine receptor M1 (Homo sapiens) (UniProt P11229); experiment: Cholinergic receptor muscarinic 1 (CHRM1) small molecule agonists, cell-based qHTS assay (AID 1963589); further: nearly all actives have a fitted effect of over 35% in size
Method in brief: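 Agonist-mode qHTS in CHO cells stably carrying human muscarinic M1. Intracellular calcium is tracked by fluorescence every second after compound transfer; each compound runs at 15 concentrations in three independent runs.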

[10] = cAMP Responsive Elements (CRE) small molecule agonists, cell-based qHTS assay (AID 1963590)
Method in brief: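 Agonist mode qHTS in CRE-bla HEK 293T cells: compounds dosed from DMSO for 3 h at 37 C/5% CO2, followed by LiveBLAzer B/G FRET substrate for 2 h at room temperature.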

[11] = cAMP Responsive Elements (CRE) small molecule antagonists, cell-based qHTS assay (AID 1963591; active means well fitted inhibition curve with a large enough effect in the signal ratio in the repeat runs, not every such curve was filed as active; the % refers to the signal ratio)
Method in brief: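 Antagonist mode: test compounds are co-incubated with the adenylyl cyclase activator NKH477 (0.25 uM final) on CRE-bla HEK293T cells for 3 h at 37 °C, followed by LiveBLAzer substrate loading.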

[12] = biological target: Beta-2 adrenergic receptor (Homo sapiens) (UniProt P07550); experiment: Adrenergic beta2 receptor (ADRB2) small molecule agonists, cell-based qHTS assay (AID 1963593);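 further: CHO cells stably overexpressing human ADRB2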
Method in brief: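 CHO cells stably over-expressing ADRB2 were plated overnight at 37C, then dosed with compounds plus a stimulation mix containing 100uM IBMX and 25uM Ro-20-1724 for 0.5hr at room temperature. cAMP was measured by HTRF competition, 1hr.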

[13] = biological target: D(2) dopamine receptor (Homo sapiens) (UniProt P14416); experiment: Dopamine D2 receptor (DRD2) small molecule agonists, cell-based qHTS assay (AID 1963594); further: nearly all actives have a fitted effect of over 35% in size
Method in brief: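 cAMP accumulation in DRD2-HEK293 cells measured by HTRF after 1 h detection; compounds added 10 min before NKH477 (200nM […]) forskolin-analogue stimulation, 30 min at room temperature, with Ro20-1724 present at 0.1 mM final.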

[14] = biological target: D(2) dopamine receptor (Homo sapiens) (UniProt P14416); experiment: Dopamine D2 receptor (DRD2) small molecule antagonists, cell-based qHTS assay (AID 1963595; active means well fitted inhibition curve with a large enough effect in the signal ratio in the repeat runs, with a control signal flat; the % refers to the signal ratio)
Method in brief: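 Stable D2 receptor HEK293 line, 24 h after seeding. Compound preincubated 10 min, then quinpirole (12 nM) with forskolin analogue NKH477 (200 nM), 30 min, room temperature. Detection by time-resolved FRET of cAMP.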

[15] = p53 small molecule agonists, cell-based qHTS assay: qHTS cell viability counter screen (AID 1963581); further: nearly all actives have a fitted effect of over 45% in size
Method in brief: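 Cells: HCT-116 with p53 response element-driven beta-lactamase. Treatment: 16 h, 37 C, compounds in DMSO. Read: CellTiter-Glo luminescence after 30 min RT.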

[16] = biological target: 5-hydroxytryptamine receptor 2A (Homo sapiens) (UniProt P28223); experiment: 5-hydroxytryptamine receptor 2A (HTR2A) small molecule antagonists, cell-based qHTS assay (AID 1963586); further: nearly all actives have a fitted effect of over 45% in size
Method in brief: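 Antagonist-mode intracellular calcium assay: DOI (4 nM) added after 5 min compound pre-incubation at room temperature to dye-loaded HTR2A-CHO cells. Fluorescence followed for 3 min, sampled every second.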

[17] = biological target: Beta-2 adrenergic receptor (Homo sapiens) (UniProt P07550); experiment: Adrenergic beta2 receptor (ADRB2) small molecule antagonists, cell-based qHTS assay (AID 1963592); further: series mostly up to about 92 µM; nearly all actives have a fitted effect of over 50% in size
Method in brief: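 Cells (CHO, stable ADRB2 overexpression) incubated 18-20hr at 37C; compounds added from DMSO; agonist mix (1nM isoproterenol, 100uM IBMX, 25uM Ro-20-1724) added; 0.5hr RT; d2-cAMP and anti-cAMP-cryptate added; 1hr RT; 665/615 nm read.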

[18] = p53 small molecule agonists, cell-based qHTS assay (AID 1963582; active means well fitted activation curve with a large enough effect in the signal ratio in the repeat runs, not every such curve was filed as active; the % refers to the signal ratio)
Method in brief: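 Quantitative HTS in p53RE-bla cells: after a 5 h settling period, compounds delivered in DMSO were left on cells for 16 h at 37 C, and reporter induction was measured as fluorescence following 2 h substrate loading.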

[19] = p53 small molecule agonists, cell-based qHTS assay with rat liver microsomes: qHTS cell viability counter screen (AID 1963580); further: nearly all actives have a fitted effect of over 45% in size
Method in brief: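 Intracellular ATP, by CellTiter-Glo luminescence, defines viability. HCT-116 p53RE-bla cells, 4,000 per well, were compound-treated in the presence of rat liver microsomes and NADPH for 16 h at 37 C.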
On the % scale 0 is the no-effect control and ±100 the full control effect.

Chain of 5-hydroxytryptamine receptor 2A (Homo sapiens) (P28223 whole entry, looked up): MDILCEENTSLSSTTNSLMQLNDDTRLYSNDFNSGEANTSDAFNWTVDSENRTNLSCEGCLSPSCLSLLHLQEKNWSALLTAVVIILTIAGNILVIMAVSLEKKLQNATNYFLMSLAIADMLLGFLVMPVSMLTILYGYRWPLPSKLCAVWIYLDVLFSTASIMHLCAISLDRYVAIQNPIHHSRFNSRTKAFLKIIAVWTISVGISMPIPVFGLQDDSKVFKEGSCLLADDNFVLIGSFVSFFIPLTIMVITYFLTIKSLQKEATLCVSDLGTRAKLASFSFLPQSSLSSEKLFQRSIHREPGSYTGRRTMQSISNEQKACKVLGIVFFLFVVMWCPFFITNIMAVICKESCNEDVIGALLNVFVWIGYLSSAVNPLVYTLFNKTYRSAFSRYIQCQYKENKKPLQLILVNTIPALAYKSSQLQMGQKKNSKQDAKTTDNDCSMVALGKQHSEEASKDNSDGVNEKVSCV
Chain of Gonadotropin-releasing hormone receptor (Homo sapiens) (P30968 whole entry, looked up): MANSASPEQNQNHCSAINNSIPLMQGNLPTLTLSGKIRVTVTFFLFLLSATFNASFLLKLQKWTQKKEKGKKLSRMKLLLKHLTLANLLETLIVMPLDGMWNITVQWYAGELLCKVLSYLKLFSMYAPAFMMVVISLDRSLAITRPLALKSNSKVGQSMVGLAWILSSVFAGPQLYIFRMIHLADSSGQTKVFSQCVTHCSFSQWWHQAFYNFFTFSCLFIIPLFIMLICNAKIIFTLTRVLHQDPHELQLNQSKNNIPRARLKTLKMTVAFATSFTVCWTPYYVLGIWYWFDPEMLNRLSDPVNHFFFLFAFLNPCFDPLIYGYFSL
Chain of Beta-2 adrenergic receptor (Homo sapiens) (P07550 whole entry, looked up): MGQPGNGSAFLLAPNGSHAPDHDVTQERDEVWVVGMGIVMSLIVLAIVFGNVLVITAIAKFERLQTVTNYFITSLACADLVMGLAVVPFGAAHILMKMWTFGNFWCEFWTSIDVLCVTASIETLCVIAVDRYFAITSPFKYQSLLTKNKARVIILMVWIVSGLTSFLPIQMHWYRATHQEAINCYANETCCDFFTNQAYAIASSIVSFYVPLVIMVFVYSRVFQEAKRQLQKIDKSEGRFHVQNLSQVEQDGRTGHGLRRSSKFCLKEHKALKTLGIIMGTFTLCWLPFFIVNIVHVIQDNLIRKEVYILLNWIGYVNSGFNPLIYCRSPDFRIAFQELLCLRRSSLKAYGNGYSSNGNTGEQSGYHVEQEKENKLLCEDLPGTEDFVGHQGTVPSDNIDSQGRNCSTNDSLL
Chain of KiSS-1 receptor (Homo sapiens) (Q969F8 whole entry, looked up): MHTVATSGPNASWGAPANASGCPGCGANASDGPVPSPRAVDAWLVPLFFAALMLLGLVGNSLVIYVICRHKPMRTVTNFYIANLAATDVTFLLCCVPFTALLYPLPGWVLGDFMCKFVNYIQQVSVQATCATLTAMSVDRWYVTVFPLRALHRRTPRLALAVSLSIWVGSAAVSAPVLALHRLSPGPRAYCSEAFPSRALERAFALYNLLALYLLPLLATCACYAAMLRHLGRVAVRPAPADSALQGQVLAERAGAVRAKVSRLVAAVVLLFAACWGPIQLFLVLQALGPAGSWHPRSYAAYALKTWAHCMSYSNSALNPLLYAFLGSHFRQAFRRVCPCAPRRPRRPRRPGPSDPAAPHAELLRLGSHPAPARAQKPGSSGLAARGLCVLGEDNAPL
Chain of D(2) dopamine receptor (Homo sapiens) (P14416 whole entry, looked up): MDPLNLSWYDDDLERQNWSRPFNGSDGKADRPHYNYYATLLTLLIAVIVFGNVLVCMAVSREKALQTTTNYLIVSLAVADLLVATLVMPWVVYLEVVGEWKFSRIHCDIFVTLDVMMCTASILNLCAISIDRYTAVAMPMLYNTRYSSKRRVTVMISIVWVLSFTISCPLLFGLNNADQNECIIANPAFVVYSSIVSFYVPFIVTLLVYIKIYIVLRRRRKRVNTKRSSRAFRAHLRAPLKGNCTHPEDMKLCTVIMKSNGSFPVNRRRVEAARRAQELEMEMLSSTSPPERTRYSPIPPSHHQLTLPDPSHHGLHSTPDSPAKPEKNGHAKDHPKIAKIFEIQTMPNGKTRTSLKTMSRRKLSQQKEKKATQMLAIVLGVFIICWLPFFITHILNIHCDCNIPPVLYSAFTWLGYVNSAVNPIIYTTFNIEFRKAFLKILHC
Chain of Muscarinic acetylcholine receptor M1 (Homo sapiens) (P11229 whole entry, looked up): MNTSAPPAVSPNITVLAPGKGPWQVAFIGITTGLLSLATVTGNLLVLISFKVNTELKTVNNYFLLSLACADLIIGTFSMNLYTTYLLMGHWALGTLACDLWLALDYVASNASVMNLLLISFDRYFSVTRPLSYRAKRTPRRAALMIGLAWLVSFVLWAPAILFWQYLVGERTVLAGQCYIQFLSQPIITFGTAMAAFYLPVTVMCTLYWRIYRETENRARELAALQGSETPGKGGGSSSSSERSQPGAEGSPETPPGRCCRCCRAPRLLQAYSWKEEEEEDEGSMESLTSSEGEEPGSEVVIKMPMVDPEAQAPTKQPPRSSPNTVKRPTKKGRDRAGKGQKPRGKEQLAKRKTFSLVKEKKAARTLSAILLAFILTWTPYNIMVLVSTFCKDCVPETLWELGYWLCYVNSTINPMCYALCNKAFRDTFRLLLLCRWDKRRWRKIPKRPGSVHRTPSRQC

N=C(N)N1CCc2ccccc2C1
inactive: activity change, negative = cytotoxicity [1] 2.9% [at 8.39 µM] | activity, positive = activation [2] -4.04% [at 8.39 µM] | activity change [3] 0.504% [at 5.22 µM, stronger effect = higher value] | activation [4] -0.218% [at 6.97 µM] | activation [5] -0.314% [at 5.23 µM] | activity change, negative = cytotoxicity [6] -1.79% [at 5.99 µM] | activation [7] -10.3% [at 7.02 µM] | activity, negative = inhibition [8] -1.92% [at 5.58 µM] | activation [9] 0.312% [at 6.97 µM] | activation [10] 0.166% [at 8.39 µM] | activity change, negative = inhibition [11] -2.28% [at 8.39 µM] | activation [12] 9.27% [at 8.39 µM] | activation [13] 22% [at 8.39 µM] | activity change, negative = inhibition [14] 16.9% [at 8.38 µM]

Brc1c2ccccc2c(Br)c2ccccc12
inactive: activity change, negative = cytotoxicity [1] 9.04% [at 8.39 µM] | activity, positive = activation [2] -5.36% [at 8.39 µM] | activity change [3] -0.0865% [at 5.22 µM, stronger effect = higher value] | activation [4] 0.391% [at 6.97 µM] | activation [5] -0.151% [at 5.23 µM] | activity change, negative = cytotoxicity [6] 1.01% [at 5.99 µM] | activity change, negative = cytotoxicity [15] 12.6% [at 5.99 µM] | activity, negative = inhibition [16] 33.2% [at 5.62 µM] | activation [7] 0.903% [at 7.02 µM] | activity, negative = inhibition [8] -2.59% [at 5.58 µM] | activation [9] -0.0159% [at 6.97 µM] | activity change, negative = inhibition [11] 2.05% [at 8.39 µM] | activity change, negative = inhibition [17] -10.4% [at 8.39 µM] | activation [12] 3.4% [at 8.39 µM] | activation [13] 2.55% [at 8.39 µM] | activity change, negative = inhibition [14] -0.559% [at 8.38 µM]

Cc1c(-c2cccnc2)c2ccccc2n1CCCCC(=O)O
inactive: Potency [1] | Potency [2] | Potency [3] | Potency [4] | Potency [5] | Potency [6] | Potency [18] | Potency [16] | Potency [7] | Potency [8] | Potency [9] | Potency [17]

Clc1sc(Cl)c(Cl)c1Cl
inactive: Potency [1] | Potency [2] | Potency [3] | Potency [4] | Potency [5] | Potency [6] | Potency [15] | Potency [16] | Potency [8] | Potency [9] | Potency [10] | Potency [11] | Potency [17] | Potency [12] | Potency [13] | Potency [14]

Cc1cccc(C(=O)O)c1O
inactive: Potency [1] | Potency [2] | Potency [3] | Potency [4] | Potency [5] | Potency [6] | Potency [15] | Potency [16] | Potency [8] | Potency [10] | Potency [11] | Potency [12] | Potency [13] | Potency [14]

CC(C)(C)C(O)/C=C/c1ccc2c(c1)OCO2 (configuration not stated)
inactive: Potency [1] | Potency [2] | Potency [3] | Potency [4] | Potency [5] | Potency [6] | Potency [15] | Potency [16] | Potency [7] | Potency [8] | Potency [9] | Potency [11] | Potency [12] | Potency [13] | Potency [14]

Nc1cc(Cl)cc(S(=O)(=O)O)c1O
inactive: Potency [1] | Potency [2] | Potency [3] | Potency [4] | Potency [5] | Potency [19] | Potency [15] | Potency [16] | Potency [7] | Potency [8] | Potency [9] | Potency [10] | Potency [11] | Potency [17] | Potency [13]
